Data as given in PubChem BioAssay (NCI).
The panel holds about 79,000 compounds, 15% with a hit somewhere; the sample as a whole holds those more often. Activity calls are given as the source filed them. Cut-off read from the data, not from the text of the source: active = growth inhibition above about 70%; inactive = the rest.

Legend:
[1] = NCI Yeast Anticancer Drug Screen. Data for the rad50EPP+ strain (AID 151);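 note: 0% = growth of vehicle-treated control cultures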; conditions: S. cerevisiae rad50 mutant strain, active compounds read high
Summary of the method: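 In this screen, rad50EPP+ yeast were exposed to compounds. Growth inhibition was scored against vehicle-treated controls.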

[2] = NCI Yeast Anticancer Drug Screen. Data for the rad50 strain (AID 155);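 note: 0% = growth of vehicle-only cultures of the same strain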; conditions: S. cerevisiae rad50 strain growth inhibition, active compounds read high
Summary of the method: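 Compounds were tested on a yeast strain with an engineered DNA damage repair alteration; the reported value is growth inhibition normalised to vehicle treatment.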

[3] = NCI Yeast Anticancer Drug Screen. Data for the mec2-1 strain (AID 157); conditions: S. cerevisiae mec2-1 strain, active compounds read high
Summary of the method: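 Vehicle-treated cultures served as reference for growth inhibition of compound-exposed mec2-1 yeast.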

[4] = NCI Yeast Anticancer Drug Screen. Data for the rad14 strain (AID 159);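 note: 0% = growth of vehicle-treated control cultures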; conditions: S. cerevisiae rad14 strain growth inhibition, active compounds read high
Summary of the method: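 Compound-treated yeast with a defined DNA-repair lesion; growth inhibition normalised to vehicle-treated cultures.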

[5] = NCI Yeast Anticancer Drug Screen. Data for the sgs1 mgt1 strain (AID 161);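 note: 0% = growth of cultures given vehicle only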; conditions: S. cerevisiae sgs1 mgt1 strain, active compounds read high
Summary of the method: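 Test agents were incubated with a DNA-repair-mutant yeast strain. Growth was then read and compared against vehicle-treated controls.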

[6] = NCI Yeast Anticancer Drug Screen. Data for the CLN2oe strain (AID 163);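 note: 0% = growth of vehicle-only control cultures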; conditions: S. cerevisiae CLN2oe strain, active compounds read high
Summary of the method: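 Inhibition relative to vehicle-treated yeast is reported. Cells: strain with genetic alteration in cell-cycle control, grown with compound.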

[7] = NCI Yeast Anticancer Drug Screen. Data for the cln2 rad14 strain (AID 165);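 note: 0% = growth equal to vehicle treated cultures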; conditions: S. cerevisiae cln2 rad14 strain, active compounds read high
Summary of the method: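 Each compound was tested on cln2 rad14 yeast. Inhibition of growth was calculated against vehicle-exposed controls.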

[8] = NCI Yeast Anticancer Drug Screen. Data for the bub3 strain (AID 167); conditions: S. cerevisiae bub3 mutant strain, active compounds read high
Summary of the method: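 Growth of a checkpoint-deficient yeast mutant is measured after compound exposure. Values represent inhibition relative to vehicle.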

[9] = NCI Yeast Anticancer Drug Screen. Data for the wt2 strain (AID 169);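 note: 0% = growth of vehicle-treated yeast cultures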; conditions: S. cerevisiae wt2 strain growth inhibition, active compounds read high
Summary of the method: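 Inhibition of yeast growth was determined after compound treatment, normalised to controls receiving only vehicle.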

[10] = NCI Yeast Anticancer Drug Screen. Data for the mlh1 strain (AID 171);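 note: 0% = growth of vehicle-treated control cultures of the same strain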; conditions: S. cerevisiae mlh1 strain growth inhibition, active compounds read high
Summary of the method: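 Vehicle-normalised growth inhibition of a repair- or checkpoint-altered yeast strain following compound treatment.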

[11] = NCI Yeast Anticancer Drug Screen. Data for the sgs1 strain (AID 173);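 note: 0% = growth of vehicle-only control cultures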; conditions: S. cerevisiae sgs1 mutant, active compounds read high
Summary of the method: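 Screen format: yeast with repair or checkpoint alterations, compound exposure, growth read relative to vehicle.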

[12] = NCI Yeast Anticancer Drug Screen. Data for the mlh1 rad18 strain (AID 175); conditions: S. cerevisiae mlh1 rad18 strain growth inhibition, active compounds read high
Summary of the method: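 Vehicle-treated cultures served as the reference for growth inhibition in a yeast strain carrying DNA damage repair alterations exposed to each compound.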

[13] = NCI Yeast Anticancer Drug Screen. Data for the rad18 strain (AID 177); conditions: S. cerevisiae rad18 mutant growth inhibition, active compounds read high
Summary of the method: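 Test articles were incubated with altered yeast defective in DNA damage repair. Results are given as inhibition of growth versus vehicle.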

[14] = at 5.0 µM (retest, dose inferred, filed as 0.5)
[15] = at 50.0 µM (retest, dose inferred, filed as 5.0)

Measured: growth inhibition

O=c1oc(C(C(F)(F)F)C(F)(F)F)nc2ccccc12
inactive: [1]; at 1.2 µM 22% | [1]; at 3.7 µM 30% | [1]; at 11.0 µM 35% | [1]; at 33.0 µM 43% | [1]; at 100.0 µM 51% | [2]; at 1.2 µM 33% | [2]; at 3.7 µM 27% | [2]; [14] 10% | [2]; at 11.0 µM 25% | [2]; at 33.0 µM 29% | [2]; at 50.0 µM 36.1% | [2]; at 100.0 µM 29% | [3]; at 1.2 µM 13% | [3]; at 3.7 µM 27% | [3]; [14] 7% | [3]; at 11.0 µM 23% | [3]; at 33.0 µM 29% | [3]; at 100.0 µM 34% | [4]; at 1.2 µM 16% | [4]; at 3.7 µM 21% | [4]; at 11.0 µM 26% | [4]; at 33.0 µM 29% | [4]; at 100.0 µM 42% | [5]; [14] -5% | [5]; [15] 12% | [5]; at 50.0 µM 12.7% | [6]; at 1.2 µM 18% | [6]; at 3.7 µM 12% | [6]; at 11.0 µM 26% | [6]; at 33.0 µM 1% | [6]; at 100.0 µM 15% | [7]; [14] 23% | [7]; [15] 33% | [7]; at 50.0 µM 12.3% | [8]; at 1.2 µM 3% | [8]; at 3.7 µM 13% | [8]; [14] -27% | [8]; at 11.0 µM 20% | [8]; at 33.0 µM -5% | [8]; [15] -6% | [8]; at 50.0 µM 16.6% | [8]; at 100.0 µM 15% | [9]; at 1.2 µM -3% | [9]; at 3.7 µM -5% | [9]; at 11.0 µM -7% | [9]; at 33.0 µM 2% | [9]; at 100.0 µM 32% | [10]; at 1.2 µM 16% | [10]; at 3.7 µM 12% | [10]; at 11.0 µM 17% | [10]; at 33.0 µM 20% | [10]; at 100.0 µM 32% | [11]; at 1.2 µM 26% | [11]; at 3.7 µM 39% | [11]; at 11.0 µM 40% | [11]; at 33.0 µM 43% | [11]; at 100.0 µM 46% | [12]; [14] 15% | [12]; at 50.0 µM 50.6% | [13]; at 1.2 µM 22% | [13]; at 3.7 µM 15% | [13]; at 11.0 µM 20% | [13]; at 33.0 µM 19% | [13]; at 100.0 µM 30%
active: [2]; [15] 72% | [3]; [15] 83% | [3]; at 50.0 µM 70.2% | [12]; [15] 88%
